# USP28 inh – human USP28 deubiquitinase inhibition. Q96RU2. inhibition, % at 25 µM. 47,000 tested, 3% active. purified USP28, Ub-rhodamine cleavage fluorescence, 30 min
# USP7 inh – inhibitors of human USP7 deubiquitinase. Q93009. purified USP7, Ub-rhodamine cleavage fluorescence. inhibition, % at 20 µM. 47,000 tested, 0.3% active. AID 1645854
# USP17 block – human USP17-like deubiquitinase inhibition. purified USP17, Ub-rhodamine cleavage fluorescence, 3 h. inhibition, % at 50 µM. 47,000 tested, 6.5% active
# USP30 block – human USP30 deubiquitinase inhibition; Q70CQ3; purified USP30, Ub-rhodamine cleavage fluorescence; inhibition, % at 25 µM; 47,000 tested, 5.3% active; AID 1645860
# Target sequence (Q70CQ3 whole entry, looked up): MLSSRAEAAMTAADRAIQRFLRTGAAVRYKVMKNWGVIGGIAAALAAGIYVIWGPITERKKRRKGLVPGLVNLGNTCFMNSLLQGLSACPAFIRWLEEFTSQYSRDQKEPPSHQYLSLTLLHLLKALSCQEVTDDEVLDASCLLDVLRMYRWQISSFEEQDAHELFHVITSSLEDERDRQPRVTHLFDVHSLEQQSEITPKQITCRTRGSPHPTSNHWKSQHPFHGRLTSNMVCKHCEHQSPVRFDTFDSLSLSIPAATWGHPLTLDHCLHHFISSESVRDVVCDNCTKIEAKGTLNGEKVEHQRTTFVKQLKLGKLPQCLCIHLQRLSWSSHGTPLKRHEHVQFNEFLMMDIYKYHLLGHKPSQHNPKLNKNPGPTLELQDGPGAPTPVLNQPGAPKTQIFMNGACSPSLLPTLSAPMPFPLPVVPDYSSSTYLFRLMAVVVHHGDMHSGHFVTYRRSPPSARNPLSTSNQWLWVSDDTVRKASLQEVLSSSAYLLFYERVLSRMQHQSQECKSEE
# USP8 inh – human USP8 deubiquitinase inhibition. AID 1645853. inhibition, % at 20 µM. 47,000 tested, 4.2% active. purified USP8, Ub-rhodamine cleavage fluorescence, 30 min
# USP10 block – blocks human USP10 ubiquitin-rhodamine cleavage; Q14694; 47,000 tested, 1.1% active; purified USP10, Ub-rhodamine fluorescence, 60 min; inhibition, % at 20 µM; AID 1645856
# Active calls of the source: *; x = not tested or not shown. Only some compounds are listed: those with a hit (about 13% of all), similar ones and a draw of the others. No stated cut-off is given here; in the data, active means inhibition above about 30%; inactive means the rest.
SMILES,USP28 inh,USP7 inh,USP17 block,USP30 block,USP8 inh,USP10 block
COc1ccc(COc2ccc3c(C)c(CC(=O)N4CC[C@@]5(O)CCCC[C@H]5C4)c(=O)oc3c2)cc1,20,4,46*,52*,34*,62*
COc1ccc(-c2nnn(Cc3ccc(-c4ccccc4)cc3)n2)cc1OC,-4,6,4,1,14,3
COCCNC(=O)Cn1nnc(-c2ccc(-c3ccc(OC)cc3)cc2)n1,11,12,26,35*,26,13
Cc1ccc(Sc2ccc(C#N)cc2NC(=O)c2ccccc2C)cc1,2,0,-4,41*,6,-2
CC/C=C\C/C=C\C/C=C\CCCCCCCC(=O)O,74*,41*,88*,53*,39*,54*
O=C(c1ccccc1[N+](=O)[O-])N1c2ncnn2C(c2ccccc2)CC1c1ccccc1 (centres undefined),-4,0,0,-8,-85,3
O=C(Nc1ccc(N2CCN(Cc3ccc(F)cc3)C2=O)nc1)C1CCC1,38*,4,60*,63*,28,-1
N#Cc1ccc(-c2ccc(OCC(=O)Nc3ccc4c(c3)OCO4)cc2)cc1,4,0,56*,29,43*,7
CCN(CCO)c1ncnc2c1sc1nc(-c3ccccc3)c3c(c12)CCC3,4,-1,33*,-69,-9,-5
O=C(CCc1nnc2n(CCc3ccccc3)c(=O)c3ccccc3n12)N1CCN(C(=O)c2ccco2)CC1,-8,1,1,-12,19,0
CCOc1ccc2cc3c(nc2c1)OC(=O)N(Cc1ccc(C)o1)C3,13,6,21,53*,15,3
CCC1OC(=O)C(C)C(=O)C(C)C(OC2OC(C)CC(N(C)C)C2O)C(C)CC(C)C(=O)/C=C/C1(C)O (centres undefined),-16,0,-30,-12,-6,-3
COc1ccccc1N(C(=O)c1ccco1)C(C(=O)NC1CCCC1)c1cccnc1 (centres undefined),15,1,5,28,18,0
Cc1ccc(NC(=O)NC2CCc3nc(C(F)(F)F)cn3C2)cc1 (centres undefined),-1,-2,-1,-2,6,1
O=C(OC1CSc2nc3ccccc3n2C1)c1ccc([N+](=O)[O-])o1 (centres undefined),-2,-38,96*,-62,64*,40*
Cc1cc(NC(=O)CSc2nnc(-c3cccc(Cl)c3)o2)no1,3,3,49*,13,2,-1
Cn1nc(C(=O)N2CCC(c3ccccc3)C2)c2c1-c1ccsc1CC2 (centres undefined),29,-12,46*,32*,74*,17
O=C(Cn1ccc2ccc(Br)cc21)NCc1ccc2c(c1)OCO2,-15,-1,-26,-38,-21,2
Cc1cc(C(=O)Nc2ccccc2)c(C)n1-c1ccc(F)cc1,1,0,10,-49,14,-1
CCC(CC)c1nnc(NC(=O)c2ccc(=O)[nH]c2)s1,-6,1,-8,-15,-6,-1
Cc1ccccc1[C@H]1C[C@@H](O)[C@@H](O)[C@@H]1NC(=O)COc1ccccc1,15,1,21,39*,23,0
O=C(NC1CCN(c2ncccn2)CC1)c1ccc(F)cc1F,-12,-2,-5,7,-3,0
O=C(CCC(=O)N1CCC(C(=O)N2CCOCC2)CC1)Nc1ccc(Oc2ccccc2)cc1,18,-1,x,24,3,-3
CN(C)c1ccc(/C=N/NC(=O)c2ccc(Cl)cc2)cc1,-2,10,88*,23,51*,14
Cc1ccc(CSc2nc(-c3ccco3)nc3c2c(=O)n(C)c(=O)n3C)cc1,-8,-1,-5,-12,0,2
SMILES,USP28 inh,USP7 inh,USP17 block,USP30 block,USP8 inh,USP10 block
COc1ccc(CN2CCCC23CCCN(C(=O)CCc2cccnc2)C3)cc1F (centres undefined),93*,1,41*,96*,-73,-1
COc1cccc(CNC(=O)c2nc3c(s2)CCNCC3)c1,7,-5,34*,-9,54*,-6
O=C(Cn1cc(S(=O)(=O)Cc2ccc(Cl)cc2)c2ccccc21)N1CCCC1,1,-10,-10,-7,-20,0
Cc1ccc(-n2nnc(C(=O)Nc3ccccc3)c2C)cc1,6,-8,49*,16,0,2
O=C(O)C1O[C@H](O)C(O)C(O)[C@@H]1O (some centres undefined),3,2,9,4,1,0
COc1cccc(-c2cc(=O)[nH]c(Nc3nc(C)c4ccccc4n3)n2)c1,12,9,20,58*,10,-1
CC1(c2ccc3c(c2)CCC3)NC(=O)N(Cc2cc(=O)n3ccsc3n2)C1=O (centres undefined),7,-6,33*,-31,16,-8
O=C(NCc1noc(Cc2ccccc2)n1)C1CCCC1,-18,-7,-16,-24,-12,-3
O=C1[C@H]2Cc3c([nH]c4ccccc34)C(c3cccc([N+](=O)[O-])c3)N2C(=O)CN1Cc1ccco1 (some centres undefined),1,-89,40*,-3,-14,7
O=C(Nc1nnc2n1CCCS2)c1cc2ccccc2o1,51*,9,-21,14,-185,0
COc1ccc(OC)c(NC(=O)CS(=O)(=O)c2cn(CC(=O)N3CCC(C)CC3)c3ccccc23)c1,19,-7,51*,9,32*,-7
Cc1ccc(-n2c(-c3cccs3)cn3c4c(=O)n(C)c(=O)n(C)c4nc23)cc1,-4,0,36*,-2,6,7
CCn1nnc2c(NCc3ccc(OC)cc3)ncnc21,5,2,5,16,12,-1
COc1cccc(-n2cc(-c3nc(-c4cccnc4)no3)c3ccccc3c2=O)c1,15,7,28,31*,23,2
COc1cc(N)c(Cl)cc1C(=O)OCC(=O)c1ccc2c(c1)OCCO2,55*,-44,1,0,-3,5
COc1cc(-c2nnc(CSc3ccc(C(F)(F)F)cn3)o2)cc(OC)c1OC,13,1,27,38*,5,-6
Cc1cc(C)cc(C(=O)NCCSc2ncc(-c3ccc(F)cc3)[nH]2)c1,5,-2,-5,-8,9,2
Cc1cc(NC(=O)c2ccc3c(=O)n4c(nc3c2)CCCCC4)no1,25,-3,23,31*,2,0
O=C(Oc1ccc(-c2nccc(-c3ccccn3)n2)cc1)c1ccco1,-3,2,4,-1,2,0
CCN(CC)c1ncnc2c1sc1nc(-c3ccccc3)c3c(c12)CCC3,-30,-4,-36,-45,-20,-9
CCOC(=O)c1ccc(NC(=O)COc2cccc3c2CCN(Cc2cccnc2)C3=O)cc1,32*,0,4,4,-3,-6
Cc1ccc(-c2nc(-c3ccccc3)c(S(=O)(=O)CC(=O)Nc3ccc(F)c(Cl)c3)[nH]2)cc1,18,-15,24,44*,6,24
Cc1cc(NC(=O)COc2ccc3oc4c(c3c2)CCCC4)n(-c2ccccc2)n1,x,10,73*,x,19,39*
CCCn1nnc2cc(S(=O)(=O)N3CCC(C(=O)NCc4cccnc4)CC3)ccc21,2,-3,-1,-6,5,-1

# Assay outcomes from PubChem BioAssay.
